According to PubChem BioAssay AID1159580 (chemical genetic matrix, 2015):
The campaign covered roughly 5,500 compounds. About 2,000 (36%) were called active. About 18% were inconclusive and are not listed. Rule as the data show it: active = normalized growth mostly below about 0.91 (no sharp cut-off); inconclusive = no clear call, values can overlap the other calls; inactive = mostly above about 0.92. This is one part of the list.

Test: chemical genetic growth profiling, strain panel (AID 1159580);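 also: tested at 20 µM; growth read once vehicle control cultures reached saturation at 30 °C; 1 = growth at the plate median or of vehicle wells; lower values mean less growth of the strain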
Conditions: growth OD
[1] = S. cerevisiae deletion strains, locus YAL013W, strain DEP1, active compounds read low
[2] = S. cerevisiae deletion strains, locus YBR229C, strain ROT2, active compounds read low
[3] = S. cerevisiae deletion strains, locus YDL101C, strain DUN1, active compounds read low
[4] = S. cerevisiae deletion strains, locus YDR150W, strain NUM1, active compounds read low
[5] = S. cerevisiae deletion strains, locus YEL061C, strain CIN8, active compounds read low
[6] = S. cerevisiae deletion strains, locus YGR078C, strain PAC10, active compounds read low
[7] = S. cerevisiae deletion strains, locus YGR229C, strain SMI1, active compounds read low
[8] = S. cerevisiae deletion strains, locus YHR030C, strain SLT2, active compounds read low
[9] = S. cerevisiae deletion strains, locus YHR087W, strain rtc3, active compounds read low
[10] = S. cerevisiae deletion strains, locus YJR043C, strain POL32, active compounds read low
[11] = S. cerevisiae deletion strains, locus YJR075W, strain HOC1, active compounds read low
[12] = S. cerevisiae deletion strains, locus YKL190W, strain CNB1, active compounds read low
[13] = S. cerevisiae deletion strains, locus YLR039C, strain RIC1, active compounds read low
[14] = S. cerevisiae deletion strains, locus YLR058C, strain SHM2 (second series), active compounds read low
[15] = S. cerevisiae deletion strains, locus YLR085C, strain ARP6, active compounds read low
[16] = S. cerevisiae deletion strains, locus YLR262C, strain YPT6, active compounds read low
[17] = S. cerevisiae deletion strains, locus YML094W, strain GIM5, active compounds read low
[18] = S. cerevisiae deletion strains, locus YMR219W, strain ESC1, active compounds read low
[19] = S. cerevisiae deletion strains, locus YMR263W, strain SAP30, active compounds read low
[20] = S. cerevisiae deletion strains, locus YNL153C, strain GIM3, active compounds read low
[21] = S. cerevisiae deletion strains, locus YNL298W, strain CLA4 (second series), active compounds read low
[22] = S. cerevisiae deletion strains, locus YNL322C, strain KRE1, active compounds read low
[23] = S. cerevisiae deletion strains, locus YNR030W, strain Alg12, active compounds read low
[24] = S. cerevisiae deletion strains, locus YPL055C, strain LGE1, active compounds read low
[25] = S. cerevisiae deletion strains, locus YPL241C, strain CIN2, active compounds read low
[26] = S. cerevisiae deletion strains, locus YPR135W, strain CTF4, active compounds read low
[27] = S. cerevisiae deletion strains, locus YDL134C, strain PPH21, active compounds read low
[28] = S. cerevisiae deletion strains, locus YJL187C, strain SWE1, active compounds read low
[29] = S. cerevisiae deletion strains, locus YOL006C, strain TOP1, active compounds read low

Measured: normalized growth

CSc1nsc(SC)c1C(=O)NC(=O)Nc1ccc(F)cc1F
inactive: [1] 1.01 | [2] 1.01 | [3] 1.04 | [4] 1.04 | [5] 1.01 | [6] 1.01 | [7] 1.02 | [8] 1.1 | [9] 1.02 | [10] 1.01 | [11] 1.01 | [12] 1.02 | [13] 1.03 | [14] 1 | [15] 1.02 | [16] 1 | [17] 1.08 | [18] 1 | [19] 0.993 | [20] 1.01 | [21] 1.04 | [22] 1.02 | [23] 1.03 | [24] 1.08 | [25] 1.07 | [26] 1.07

Cc1cc(C)c(CSCCNC(=O)Nc2ccc(F)cc2F)c(C)c1
inactive: [1] 1.02 | [2] 1.01 | S. cerevisiae deletion strains, locus YCL061C, strain MRC1, active compounds read low 1.03 | [3] 1.03 | [27] 1.01 | [4] 0.942 | [5] 1.01 | [6] 1.03 | [7] 1.02 | [8] 1.08 | [9] 1.02 | [28] 1.03 | [10] 1.02 | [11] 1.03 | [12] 1.02 | [13] 1.05 | [14] 1.02 | [16] 1.03 | [17] 1.04 | [18] 1.01 | [19] 0.937 | S. cerevisiae deletion strains, locus YMR307W, strain GAS1, active compounds read low 1.29 | [20] 1.01 | [21] 1.03 | [22] 1.02 | [23] 1.04 | [29] 1.18 | [24] 0.908 | [25] 1.13 | [26] 1.11
active: [15] 1.28 [resistant]

COc1ccccc1NC(=O)NCCSCc1ccccc1Cl
inactive: [1] 0.979 | [2] 0.981 | [3] 1.03 | [27] 0.978 | [4] 0.968 | [5] 0.983 | [6] 0.993 | [7] 0.984 | [8] 0.877 | [9] 0.976 | [28] 1.01 | [10] 1.01 | [11] 1.01 | [13] 0.887 | [14] 1 | [15] 1.07 | [16] 0.931 | [17] 0.963 | [18] 0.988 | [19] 1.01 | [20] 1.01 | [21] 0.974 | [22] 0.985 | [23] 0.971 | [29] 0.954 | [24] 0.927 | [25] 1.04 | [26] 0.88 | S. cerevisiae strains, strain wild type, active compounds read low 0.978
